A selection: hits, their analogues and other compounds. The true share with any hit is near 21%.
RORgamma inh = blocks mouse ROR gamma transcriptional activity; Drosophila S2 Gal4-RORgamma UAS-luciferase reporter, 20 h; Potency, µM (highest dose often 53.6 µM), for the others: top-dose activity change, negative = inhibition, actives largely listed as inhibitors; 5.4% of 310,000 active; AID 2551; note: potency is the fitted concentration of half-maximal effect; nearly all actives have a fitted effect of over 60% in size
Target sequence (P51450 whole entry, looked up, the tested form may be a part): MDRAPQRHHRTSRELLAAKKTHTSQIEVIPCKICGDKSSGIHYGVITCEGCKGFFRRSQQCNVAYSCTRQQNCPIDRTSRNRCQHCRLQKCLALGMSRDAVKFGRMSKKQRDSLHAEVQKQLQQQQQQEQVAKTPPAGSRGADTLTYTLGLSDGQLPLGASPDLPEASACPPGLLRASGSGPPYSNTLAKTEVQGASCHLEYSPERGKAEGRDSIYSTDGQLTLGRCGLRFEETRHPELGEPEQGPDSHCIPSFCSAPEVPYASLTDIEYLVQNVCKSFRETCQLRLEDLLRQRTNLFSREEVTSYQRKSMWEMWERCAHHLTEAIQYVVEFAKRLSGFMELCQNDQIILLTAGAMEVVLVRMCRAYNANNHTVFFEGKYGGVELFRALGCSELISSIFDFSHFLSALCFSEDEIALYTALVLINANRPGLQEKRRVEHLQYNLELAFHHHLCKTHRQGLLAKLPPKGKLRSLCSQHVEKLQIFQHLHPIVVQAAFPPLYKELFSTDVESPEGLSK
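Luciferase reporter read in Schneider cells carrying Gal4-RORγ (mouse) and UAS-Photinus luciferase; cells given compound 1 h before 700 uM copper sulfate induction, then incubated 20 h at ambient temperature.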
TDP1 cell CPT = growth inhibition of DT40 Tdp1-/-;hTDP1 cells with camptothecin (screen for TDP1 inhibitors); chicken DT40 Tdp1-/-;hTDP1 cells + 20 nM CPT, ATP luminescence, 48 h; Potency, µM (top dose mostly 46.2 µM), inactives show at the highest dose activity change, negative = growth inhibition, hits mostly inhibitors; 12% of 420,000 active; note: potency is the fitted concentration of half-maximal effect; nearly all actives have a fitted effect of over 55% in size
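Chicken DT40 Tdp1-/- cells stably complemented with human TDP1 were seeded at 400 cells/well in medium containing 20 nM camptothecin, exposed to pin-transferred compounds, and grown at 37 °C for at least 48 hr. Viability was read as ATP luminescence.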
VP16 counter = Gal4-VP16 reporter inhibition counter-screen | 3.5% of 310,000 active | Potency, µM (series often up to 53.6 µM), for the others: at the highest dose activity, negative = inhibition, usual class: inhibitors | Drosophila S2 Gal4-VP16 UAS-luciferase, luminescence, 20 h;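 note: Gal4-VP16 expression switched on by copper sulfate through the metallothionein promoter; potency is the fitted concentration of half-maximal effect; nearly all actives have a fitted effect of over 50% in size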
DT40 TDP1 no CPT = qHTS for Inhibitors of human tyrosyl-DNA phosphodiesterase 1 (TDP1): qHTS in cells in absence of CPT; DT40 Tdp1-/- hTDP1 cells, no CPT, ATP luminescence, 48 h; Potency, µM (doses to about 46.2 µM), for inactives: top-dose activity change, negative = growth inhibition, hits mostly inhibitors; 15% of 420,000 active; note: potency is the fitted concentration of half-maximal effect; nearly all actives have a fitted effect of over 55% in size
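Growth kinetics read by CellTiter-Glo luminescence after ≥48 hr at 37 °C. Cells: DT40 Tdp1-/- stably carrying human TDP1, 400 per well, compound exposure in the absence of CPT (DMSO vehicle).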
ELG1 DNA repair = inhibitors of ELG1-dependent DNA repair in HEK293T cells; Potency, µM (top dose mostly 46.1 µM), for the others: at the top dose activity change, negative = inhibition, most hits filed as inhibitors; HEK293T ELG1-luciferase reporter, luminescence, 16 h; DNA damage induced by 5-fluorouridine; 2.3% of 330,000 active; note: potency is the fitted concentration of half-maximal effect; nearly all actives have a fitted effect of over 55% in size
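Overnight (16 hr) co-exposure of 2,000 cells/well to 5-fluorouridine and compound at 37 °C preceded detection. Luciferase was quantified via ONE-Glo luminescence; loss of signal denotes inhibition.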
IL1B secr inh = blocks inflammasome-driven IL-1 beta release. THP-1 LPS/ATP IL-1B secretion, AlphaLISA, 16 h; active compounds read low. AID 743279. 4.7% of 360,000 active. activity change, % at 57.5 µM; in the data active = activity change below about -50%; inconclusive = mostly about -30% to -49%
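Secreted IL-1B measured by AlphaLISA bead assay after 16 h compound exposure of THP-1 cells; compounds (final up to 57.5 uM) added 1 h before LPS (250 ng/mL) and ATP (1.25 mM) stimulation; lower signal means less secretion.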
Starred values were filed as active, the others as inactive; ? = inconclusive; nt = not tested or not shown; [ ] = dose if it differs, or a comment. Unless noted, calls come from the whole dose curve; as a rule, active = well fitted curve in the direction sought with a large enough effect; inconclusive = small, poorly fitted or top-dose-only effect, or another doubt; inactive = no such curve, though single readings can be large; an effect the other way counts as inactive or inconclusive. % is set by controls: 0 for no effect and ±100 for the full control effect.

SMILES	RORgamma inh	TDP1 cell CPT	VP16 counter	DT40 TDP1 no CPT	ELG1 DNA repair	IL1B secr inh
O=c1oc2ccccc2c(N2CCCCC2)c1CN1CCCC1	41%	-16%	6%	-9%	-2%	-8
CN=c1scc(-c2cccs2)n1/N=C/c1ccccc1O	27%[10 µM]	?	-10%	23µM*	5.2µM*	-3
CCOC(=O)c1cc(C)n(Cc2cccc(OC)c2OC)c1C	?	?	4%	?	?	-8
COc1ccc2c(c1OC)C(=O)OC2Nc1nc(-c2ccc([N+](=O)[O-])cc2)cs1 (stereo not drawn)	0%	4%	?	?	?	-8
CCOC(=O)C1=CCN(S(=O)(=O)c2ccccc2Cl)C1c1cccc(Cl)c1 (stereo not drawn)	nt	?	nt	?	nt	75
COCCSc1ccccc1C(=O)Nc1cc(C)cc(C)c1	-19%	?	-6%[10 µM]	-3%	0%	-4
CCCCOC(=O)c1ccc(NC(=S)NC(=O)c2c(Cl)cnn2C)cc1	14µM*	23µM*	?	16µM*	2%	1
COc1ccc(Cc2nc3ccc(C(=O)NCCc4cccc(C)n4)cc3o2)cc1	45%	?	-5%	?	?	-26
COc1ccc(-c2nn(-c3ccccc3)cc2/C=N/Nc2ccc(S(N)(=O)=O)cc2[N+](=O)[O-])cc1OC	?	-26%	?	?	?	16
CN(CCc1ccccc1)C(=O)c1ccc(NC(=O)Cc2ccc(NC(=O)C3CCCN(C(=O)C4CCCC4)C3)cc2)cc1 (stereo not drawn)	nt	?	nt	?	nt	22
Cc1cc(C)cc(NC(=O)Nc2nnc(N(C)C3CCCCC3)s2)c1	nt	15µM*	nt	?	nt	nt
CCN(CCCNC(=O)C1CCC(=O)N1Cc1ccccc1Cl)c1cccc(C)c1 (stereo not drawn)	?	16µM*	-3%	23µM*	-4%	0
CCOC(=O)c1c(NC(=O)CN2C(=O)NC3(CCC(C)CC3)C2=O)sc(C)c1-c1ccc(C)cc1 (stereo not drawn)	-4%	21µM*	-7%	18µM*	?	26
COc1ccc(-n2nc(C(=O)N3CCCC(C)C3)c3c4ccccc4n(C)c3c2=O)cc1Cl (stereo not drawn)	nt	16µM*	nt	-97%	nt	nt
O=C(NCc1ccc(Cl)cc1)N1CCN(Cc2ccccc2)CC1	-20%	23µM*	-2%	?	?	-21
Cc1onc(-c2ccccc2Cl)c1C(=O)Nc1ncn[nH]1	-17%	2%	0%	-6%	6%	13
Cc1cc(C(F)F)n2nc(C(=O)Nc3ccc(C(C)C)cc3)nc2n1	nt	-17%	nt	-30%	nt	nt
COc1ccc(-c2cn(-c3cccc(C)c3)c(=O)[nH]2)cc1OC	42%	?	-6%	?	-5%	-13
O=C(c1cc(COc2ccc(F)cc2Cl)on1)N1CCC(c2ccncc2)CC1	11µM*	6.5µM*	7.1µM*	6.5µM*	-7%	?
COc1ccc(N=c2cc(-c3ccc(OC)cc3)oc3ccccc23)cc1	-11%	?	0%	23µM*	23µM*	nt
COc1ccc(CN2CCCC(C(=O)c3ccc(Cl)cc3)C2)cc1Cn1cccn1 (stereo not drawn)	?	?	17%	?	-19%	-92*
CC(=O)N1CCc2cc(S(=O)(=O)N3CCOCC3)ccc21	22%	3%	2%	-10%	-1%	10
Cc1ccc(N2CCN(/N=C/C3=C(N4CCOCC4)C(=C\c4ccccc4)/CC3)CC2)cc1	9%	-16%	0%	8%	4%	0
O=C1c2cccc3c([N+](=O)[O-])ccc(c23)C(=O)N1Cc1cccnc1	4.5µM*	3.7µM*	?	4.6µM*	?	-101*
CCOc1ccc(C(=O)Nc2ccc3c(c2)OCO3)cc1OCC	23%	-3%	3%	-8%	-1%	8
SMILES	RORgamma inh	TDP1 cell CPT	VP16 counter	DT40 TDP1 no CPT	ELG1 DNA repair	IL1B secr inh
COc1cc(NC(=O)c2ccc(-c3nc(CSc4ccccc4)c(C)o3)cc2)cc(OC)c1	nt	18µM*	nt	15µM*	nt	nt
CCN(CCCNC(=O)C1CCC(=O)N1Cc1ccc(C)cc1)c1cccc(C)c1 (stereo not drawn)	33%	13µM*	-4%	23µM*	-8%	-4
CC(C)Oc1ccc(S(=O)(=O)N2CCOCC2)cc1NC(=O)c1cccc(S(=O)(=O)N2CCCC2)c1	nt	-12%	nt	-12%	nt	-10
Cc1ccc(NC(=O)/C=C/c2ccc([N+](=O)[O-])s2)cc1	?	3.3µM*	?	3.7µM*	?	-96*
O=C(NC(=S)N1CCN(c2ccc(O)cc2)CC1)c1cccs1	3.5µM*	?	2.8µM*	?	13µM*	23
O=S(=O)(Nc1cccc(F)c1)c1ccc2[nH]c3c(c2c1)CCCCC3	nt	21µM*	nt	?	nt	nt
CN1CCN(c2ncc3nc(-c4ccc(Cl)cc4)c(=O)n(C4CC4)c3n2)CC1	14%	?	-13%	?	nt	nt
CCN(CC)CCSc1c(C(C)C)cnc2c1c(=O)n(C)c(=O)n2C	nt	4%	nt	-2%	nt	nt
CCCn1c(NC(=O)c2ccc(C)cc2)nc2ccccc21	2.2µM*	?	0.63µM*	26µM*	?	0
O=C1NC[C@@H](Cc2cccc3ccccc23)N(CCc2cccc(F)c2)C1=O	nt	?	nt	?	nt	9
Oc1ccc(C(=S)N2CCN(c3cccc(Cl)c3)CC2)cc1	18%	?	-7%	?	-3%	-93*
CCC(C)n1ncn(-c2ccc(N3CCN(c4ccc(OC[C@H]5CO[C@](Cn6cncn6)(c6ccc(Cl)cc6Cl)O5)cc4)CC3)cc2)c1=O (stereo partly drawn)	nt	-14%	nt	-27%	nt	nt
Cc1cccc(NC(=O)C2CCN(S(=O)(=O)c3ccc4c(c3)OCCCO4)CC2)n1	nt	?	nt	21µM*	?	-12
COc1cc(OC)c(OC)cc1CN1CCCC(C(=O)c2ccccc2SC)C1 (stereo not drawn)	-19%	?	-1%	21µM*	-16%	18
CCCC(=O)Nc1sc(Cc2ccccc2)c(C)c1C(N)=O	?	?	10%	23µM*	?	?
C=CCn1c(-c2cc3c(s2)CCC(CC)C3)n[nH]c1=S (stereo not drawn)	2.2µM*	?	?	?	?	49
COc1ccc(Cl)cc1-n1cc(-c2ccccc2)nc1SCC(=O)Nc1ccc(C)cc1	nt	?	nt	18µM*	nt	nt
CCN(CC)CCCN(Cc1cc2cc(OC)ccc2[nH]c1=O)C(=O)Nc1ccccc1	1%	?	3%	?	?	-4
Nc1ncnc2n[nH]c(Nc3ccc(F)cc3)c12	36%	nt	-5%	nt	nt	nt
Clc1cccc2c1CN(C1=NCCN1)C2	-22%	?	1%	?	nt	nt

Compound activity as filed in PubChem.
